Screening results as filed in PubChem BioAssay.
An excerpt weighted towards active compounds, which were near 5.7% of everything screened.
KB-V1 cytotox = KB-V1 MDR subline cytotoxicity. KB-V1 MDR cells viability, CellTiter-Glo, 72 h. 400,000 tested, 3.4% active. AID 1347076. Potency, µM (top dose mostly 46.1 µM), usual class: cytotoxic; note: potency is the fitted concentration of half-maximal effect; nearly all actives have a fitted effect of over 60% in size
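KB-V1 MDR subline cells in DMEM (phenol-red free, 10% FBS) exposed to compounds in qHTS concentration series for 72 h at 37 degrees C. Viability read by CellTiter-Glo luminescence; concentration-effect curves fitted after normalization and correction.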
Nrf2 inh = blocks Nrf2 signaling; 360,000 tested, 2.1% active; A549 ARE-Fluc reporter, luciferase luminescence, 18-24 h; Potency, µM (titrated, usually from 46 µM), inactives show at the highest dose activity change, negative = inhibition, most hits filed as inhibitors; note: potency is the fitted concentration of half-maximal effect; nearly all actives have a fitted effect of over 60% in size
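In this cell-based qHTS, ARE-driven firefly luciferase in A549 cells reports Nrf2 activity; the luminescent signal after BugLite lysis is the measured value, with a prior CellTiter-Fluor read for cell health.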
Giardia kill = kills Giardia lamblia; AID 540267; 340,000 tested, 0.15% active; activity change, % at 7.66 µM, hits read low; Giardia lamblia trophozoite viability; in the data active = activity change below about -80%; inconclusive = between about -30% and that limit;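 note: parasites exposed to compound for two days anaerobically before the ATP read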
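Giardia lamblia trophozoites (100 cells/well) were incubated with compounds for 48 h at 37 deg C under anaerobic conditions. Viability was read as ATP content by one-step luminescence after 15-30 min at room temperature.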
PI4K2A inh = blocks human PI4K2A kinase activity; Q9BTU6; 420,000 tested, 0.13% active; activity change, negative = inhibition, % at 76.9 µM; purified PI4K2A, ADP-Glo luminescence, 1 h; hits give low values; in the data active = activity change below about -50%; inconclusive = mostly about -30% to -49%;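 note: -100% = wells without enzyme as full effect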
Target sequence (Q9BTU6 whole entry, looked up): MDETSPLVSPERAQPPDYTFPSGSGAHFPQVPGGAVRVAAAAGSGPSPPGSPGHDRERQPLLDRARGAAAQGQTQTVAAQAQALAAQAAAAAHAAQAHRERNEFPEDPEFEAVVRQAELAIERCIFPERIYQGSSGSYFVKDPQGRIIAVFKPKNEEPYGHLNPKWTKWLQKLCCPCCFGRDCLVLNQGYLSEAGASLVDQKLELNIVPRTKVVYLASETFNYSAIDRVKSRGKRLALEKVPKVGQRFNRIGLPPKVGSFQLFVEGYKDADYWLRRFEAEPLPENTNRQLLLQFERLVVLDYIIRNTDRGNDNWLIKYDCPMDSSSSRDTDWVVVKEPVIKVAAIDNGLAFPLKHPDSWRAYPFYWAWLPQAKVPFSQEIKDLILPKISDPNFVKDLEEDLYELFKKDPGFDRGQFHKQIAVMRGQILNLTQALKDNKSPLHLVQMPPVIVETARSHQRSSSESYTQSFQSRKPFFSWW
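In this quantitative HTS, ADP production by PI4K2A was quantified luminescently after 1 h at ambient temperature; 100 microM adenosine served as plate-quality control.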
KB-3-1 tox = kills parental KB-3-1 adenocarcinoma cells; KB-3-1 viability, CellTiter-Glo ATP luminescence, 72 h; 400,000 tested, 1.4% active; Potency, µM (highest dose often 46.1 µM), usual class: cytotoxic; note: potency is the fitted concentration of half-maximal effect; nearly all actives have a fitted effect of over 60% in size
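Cytotoxicity in the drug-sensitive parental line KB-3-1 was scored as loss of CellTiter-Glo luminescence following 72 h incubation with compound. Values come from curve fitting of normalized concentration-response data.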
A549 viability = A549 cytotoxicity, counter-screen for Nrf2 inhibitors | A549 ARE-Fluc cells, CellTiter-Fluor viability, 18-24 h | Potency, µM (series often up to 46 µM), without a hit: top-dose activity change, negative = cytotoxicity, most hits filed as inhibitors | 390,000 tested, 0.16% active | AID 504648; note: potency is the fitted concentration of half-maximal effect
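Cytotoxicity counterscreen: CellTiter-Fluor fluorescence was measured in A549 ARE_Fluc cells after 18-24 h of compound exposure in a concentration series. The subsequent BugLite luminescent read reports ARE-luciferase activity.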
* = called active by the depositor. Unless noted, calls come from the whole dose curve; as a rule, active = well fitted curve in the direction sought with a large enough effect; inconclusive = small, poorly fitted or top-dose-only effect, or another doubt; inactive = no such curve, though single readings can be large; an effect the other way counts as inactive or inconclusive. Unless noted, % is set by controls: 0 for no effect and ±100 for the full control effect.

How did OCCN=C1CCCc2c1[nH]c1ccc(Cl)cc21 do in these assays?
KB-V1 cytotox: 0.731µM*; Nrf2 inh: 4.8%; Giardia kill: 14.0; PI4K2A inh: 4.4; KB-3-1 tox: 2.06µM*; A549 viability: 0.2%

Results for O=C(O)C1C(C(=O)Nc2ccc(Cl)cc2)C2C=CC1C21CC1 (centres undefined) ?
KB-V1 cytotox: 20.6µM*; Nrf2 inh: -14.1%; Giardia kill: 14.0; PI4K2A inh: 4.9; KB-3-1 tox: inactive; A549 viability: -3.7%

How did N=c1n(Cc2ccc(Cl)cc2)c2ccccc2n1CC(O)COc1ccccc1 (centres undefined) do in these assays?
KB-V1 cytotox: inconclusive; Nrf2 inh: 5.8%; Giardia kill: 0.4; PI4K2A inh: 4.4; KB-3-1 tox: inconclusive; A549 viability: -11.0%

How did CC(=O)c1c(C)oc2c1cc(NS(=O)(=O)c1ccc(Br)cc1)c1ccccc12 do in these assays?
KB-V1 cytotox: inconclusive; PI4K2A inh: 3.2; KB-3-1 tox: 5.17µM*; A549 viability: -13.0%

What do the screens show for `Cc1ccc(CN2CCCCC(NC(=O)c3cccc(F)c3)C2=O)cc1` (centres undefined)?
PI4K2A inh: 2.3

How did Cn1c(-c2ccccc2)cnc1SCC(=O)N1CCCc2ccccc21 do in these assays?
KB-V1 cytotox: 5.8µM*; Nrf2 inh: -6.3%; Giardia kill: 3.6; PI4K2A inh: -0.5; KB-3-1 tox: inactive; A549 viability: 3.2%

Results for Cc1cc(C)nc(N2CCCC(C(=O)Nc3nnc(C(C)(C)C)s3)C2)n1 (centres undefined) ?
KB-V1 cytotox: inconclusive; Nrf2 inh: 4.5%; Giardia kill: -1.5; PI4K2A inh: -1.0; KB-3-1 tox: inactive; A549 viability: -3.3%

What do the screens show for `COC(=O)[C@@]1(C(C)C)N=C(c2cc(OC)c(OC)c(OC)c2)[C@]2(O1)C(=O)N(Cc1cn(Cc3ccccc3)nn1)c1ccc(F)cc12`?
PI4K2A inh: -15.2

Results for Cc1ccc(CNCc2cn[nH]c2-c2ccc(C)cc2)cc1 ?
KB-V1 cytotox: inactive; Nrf2 inh: -4.7%; Giardia kill: 10.7; KB-3-1 tox: inactive; A549 viability: 19.0%

What do the screens show for `COc1ccc(/C=C2/C(=O)N(c3cccc(F)c3)N=C2C)c(OC)c1`?
KB-V1 cytotox: inactive; Nrf2 inh: -25.6%; Giardia kill: -1.5; PI4K2A inh: -50.8*; KB-3-1 tox: inactive; A549 viability: 9.3%

Results for COCCCn1c2nc3ccccc3nc2c2c(=O)n(-c3ccccc3OC)cnc21 ?
KB-V1 cytotox: inactive; Giardia kill: 2.4; PI4K2A inh: 7.1; KB-3-1 tox: inactive; A549 viability: 15.1%

What do the screens show for `Cc1ccc(NC(=O)C(=O)NCC(c2cccnc2)N2CCN(Cc3ccccc3)CC2)cc1C` (centres undefined)?
KB-V1 cytotox: inactive; Nrf2 inh: inconclusive; PI4K2A inh: 3.9; KB-3-1 tox: inactive; A549 viability: 4.3%

How did Cc1ccccc1OCCNc1cc(N2CC(C)NC(C)C2)ccc1[N+](=O)[O-] (centres undefined) do in these assays?
KB-V1 cytotox: 20.6µM*; Nrf2 inh: -7.1%; Giardia kill: -21.8; PI4K2A inh: -5.0; KB-3-1 tox: inconclusive; A549 viability: -18.5%

How did CNCCN(C)c1nc(-c2cccs2)nc2ccccc12 do in these assays?
Nrf2 inh: -11.7%; Giardia kill: 7.9; A549 viability: 0.0%

Results for COc1cc(NC(=O)c2ccccc2)c(C)cc1NC(=O)CSc1nnc(-c2ccccc2F)n1-c1ccc(C)cc1 ?
PI4K2A inh: -7.0

What do the screens show for `CCc1ccc(S(=O)(=O)Nc2ccc3[nH]c(=O)sc3c2)cc1`?
PI4K2A inh: 0.9; A549 viability: 2.5%

Results for CCOC(=O)C1=C(CCl)NC(=O)NC1c1ccc2c(c1)OCO2 (centres undefined) ?
KB-V1 cytotox: inactive; Nrf2 inh: 14.6µM*; Giardia kill: 3.8; PI4K2A inh: -2.6; KB-3-1 tox: inconclusive; A549 viability: -18.0%

Results for Cc1ccc2c(c1)N(CC(=O)Nc1nccs1)C(=O)CO2 ?
KB-V1 cytotox: inactive; Nrf2 inh: 0.6%; Giardia kill: 15.3; PI4K2A inh: 6.6; KB-3-1 tox: inactive; A549 viability: -2.2%

Results for CCCCNc1c(-c2ccc(OC)c(SC(C)CC)c2)nc2ccc(Cl)cn12 (centres undefined) ?
KB-V1 cytotox: inactive; Nrf2 inh: 7.2%; Giardia kill: 2.2; PI4K2A inh: -1.1; KB-3-1 tox: inactive; A549 viability: -11.5%

How did CCCC(C(=O)NCc1ccco1)N(C(=O)CNS(=O)(=O)c1ccccc1)c1ccc(OC)cc1 (centres undefined) do in these assays?
KB-V1 cytotox: inactive; Nrf2 inh: -5.3%; Giardia kill: 0.0; PI4K2A inh: 2.5; KB-3-1 tox: inactive; A549 viability: -4.5%

What do the screens show for `COc1ccc(NC(=O)CN(C)CC(=O)NC2CCC(C)CC2)cc1` (centres undefined)?
KB-V1 cytotox: 20.6µM*; Nrf2 inh: 9.0%; Giardia kill: 9.2; PI4K2A inh: -2.9; KB-3-1 tox: inactive; A549 viability: -2.4%

What do the screens show for `COc1cc(Cl)c(C)cc1NC(=O)CSCc1nc(-c2ccc(OC)c(OC)c2)no1`?
Nrf2 inh: -14.7%; PI4K2A inh: -0.4; A549 viability: -1.2%

Results for Cc1ccc(NC(=O)CCN2CCN(C/C=C/c3ccccc3)CC2)cc1C ?
KB-V1 cytotox: 3.26µM*; Nrf2 inh: -15.9%; Giardia kill: -18.8; PI4K2A inh: 2.4; KB-3-1 tox: inactive; A549 viability: inconclusive

How did O=C(NC1CCCCN(Cc2cccc(Cl)c2)C1=O)c1ccc(-c2ccccc2)cc1 (centres undefined) do in these assays?
PI4K2A inh: -0.9

What do the screens show for `COc1ccc(-c2n(Cc3ccccc3)c3ccccc3[n+]2Cc2ccccc2)cc1`?
KB-V1 cytotox: inactive; Nrf2 inh: inconclusive; Giardia kill: -10.4; PI4K2A inh: -3.7; KB-3-1 tox: 7.31µM*; A549 viability: inconclusive

Results for CC(C)(C)c1ccc(OCCNC(=S)Nc2ccccc2)cc1 ?
KB-V1 cytotox: inconclusive; Nrf2 inh: 16.4µM*; Giardia kill: 6.7; PI4K2A inh: 10.0; KB-3-1 tox: inactive; A549 viability: inconclusive

What do the screens show for `CCN1CCn2c3c(c4cc(C)ccc42)CCCC31` (centres undefined)?
KB-V1 cytotox: inactive; Nrf2 inh: 15.5%; Giardia kill: -20.8; PI4K2A inh: -5.5; KB-3-1 tox: inactive; A549 viability: 11.5%

Results for CCOc1cc2nc3c4ccccc4n(C)c3nc2cc1OCC ?
KB-V1 cytotox: inactive; Nrf2 inh: -12.7%; Giardia kill: 23.9; PI4K2A inh: -1.1; KB-3-1 tox: inactive; A549 viability: -15.1%

Results for Cc1cc(C)cc(C(=O)NCCc2csc(-c3ccc(C(F)(F)F)cc3)n2)c1 ?
PI4K2A inh: 1.3; A549 viability: 0.3%

Results for O=C(CSc1nnc(-c2ccccc2Br)n1-c1ccccc1)c1ccc(F)cc1 ?
KB-V1 cytotox: 18.4µM*; Nrf2 inh: 18.4µM*; PI4K2A inh: 4.2; KB-3-1 tox: inconclusive; A549 viability: inconclusive

What do the screens show for `O=C(CN1C(=O)c2ccccc2C1=O)NCCc1c[nH]c2ccc(Cl)cc12`?
KB-V1 cytotox: inconclusive; Nrf2 inh: 1.5%; Giardia kill: inconclusive; PI4K2A inh: -0.4; KB-3-1 tox: inactive; A549 viability: -10.8%
